Experimental data as given in PubChem BioAssay (EPA / NIEHS).
Activity calls are given as the source filed them. How the source made its calls: active means hit-call score of the fitted dose curve at least 0.9, where 1 is the maximum; inactive means score below 0.9.

Experiment: ATG_AP_2_CIS: Attagene CIS-FACTORIAL HepG2 Assay for human Activator Protein 2 (AP-2) (AID 2282932)
Settings: HepG2 AP-2 cis-reporter, Attagene transcription factor profiling; actives raise or lower the signal
Procedure: ATG_CIS is a cell-based, multiplexed-readout assay that uses HepG2, a human liver cell line, with measurements taken at 24 hours after chemical dosing in a 24-well plate.ATG_AP_2_CIS is one of 52 assay component(s) measured or calculated from the ATG_CIS assay. It is designed to make measurements of mRNA induction, a form of inducible reporter, as detected with fluorescence intensity signals by Reverse transcription polymerase chain reaction (RT-PCR) and Capillary electrophoresis technology.Data from the assay component ATG_AP_2_CIS was analyzed into 1 assay endpoint. This assay endpoint, ATG_AP_2_CIS, was analyzed with bidirectional fitting relative to DMSO as the negative control and baseline of activity. Using a type of inducible reporter, measures of mRNA for gain or loss-of-signal activity can be used to understand the reporter gene at the transcription factor-level as they relate to the gene TFAP2A and TFAP2B and TFAP2D. Furthermore, this assay endpoint can be referred to as a primary readout, because this assay has produced multiple assay endpoints where this one serves a reporter gene function. To generalize the intended target to other relatable targets, this assay endpoint is annotated to the dna binding intended target family, where the subfamily is basic helix-turn-helix leucine zipper.
Human liver HepG2 cells are transiently transfected with multiple reporter transcription units (MRTUs) in 6-well plates using FuGene 6 reagent (Roche; 3 ml FuGene/1 mg DNA). The MRTU constructs are regulated by a cis-regulating element (promoter). […] A major difference between the CIS and TRANS system is that in CIS activities of endogenous TFs are measured, whereas the TRANS assay evaluates changes in activities of exogenous, chimeric NR-Gal4 proteins. […] At the end of 24 hour incubation, total RNA was isolated using TriZol reagent (Invitrogen). The isolated RNA is then reverse-transcribed using oligo(dT) primer and Mo-MLV reverse transcriptase (Invitrogen) with DNAse I (Ambion) treatment for 30 min. The one-tenth of the produced cDNA was amplified by PCR using Taq DNA polymerase (Invitrogen) and two reporter sequence-specific primers. The PCR products were fluorescently labeled by primer extension with 6-arboxyfluorescein (6-FAM) 5'-labeled reporter sequence-specific primer (2 min at 95 C, 20 s at 68 C and 10 min at 72 C) and these products were digested with 5U of HpaI (New England Biolabs) for 2h at 37 C. The fragments were purified using Qiaquick PCR columns (Qiagen), analyzed on an ABI 3130xL genetic analyzer (Applied Biosystems) with peak positions identified by using a set of X-rhodamine (ROX)-labeled MapMarker1000 molecular weight standards (BioVentures). The raw capillary electrophoresis data was processed using Attagraph software (Attagene).
For `Cc1cc(C)c(O)c(C(C)(C)C)c1`, the outcome was “inactive”.
For `CCCCCCCCCCCCC[N+](C)(C)Cc1ccccc1`, the outcome was “inactive”.
For `O=C(O)CCC(F)(F)C(F)(F)C(F)(F)F`, the outcome was “inactive”.
With `O=C(Cl)C(F)(F)C(F)(F)C(F)(F)C(F)(F)C(F)(F)C(F)(F)F` the outcome was “inactive”.
In the case of `O=c1cccc[nH]1`, the outcome is reported as “inactive”.
For `C[Si](Cl)(Cl)CCC(F)(F)C(F)(F)C(F)(F)C(F)(F)C(F)(F)C(F)(F)F`, the outcome was “inactive”.
For `CO[Si](C)(CCC(F)(F)C(F)(F)C(F)(F)C(F)(F)C(F)(F)C(F)(F)F)OC`, the outcome was “inactive”.
With `COc1ccccc1C=O` the outcome was “inactive”.
In the case of `CCC(=O)OC(C)c1ccccc1` (stereo not given), the outcome is reported as “inactive”.
With `O=C1c2c(O)ccc(Nc3ccc(CCO)cc3)c2C(=O)c2c([N+](=O)[O-])ccc(O)c21` the outcome was “inactive”.
In the case of `Nc1c(Br)cc([N+](=O)[O-])cc1Br`, the outcome is reported as “inactive”.
For `CCCCCCCCCCCCCCCCC`, the outcome was “inactive”.
In the case of `CC(C)OC(=O)COc1ccc(Cl)cc1Cl`, the outcome is reported as “inactive”.
In the case of `CCOC(C=C(C)CCC=C(C)C)OCC`, the outcome is reported as “inactive”.
For `CCCCCCCC/C=C\CCCCCCCC(=O)OCC(O)CO` (stereo not given), the outcome was “inactive”.
In the case of `CC(C)C(=O)OCc1ccccc1`, the outcome is reported as “inactive”.
For `Oc1ccc(C2(c3ccc(O)c(C4CCCCC4)c3)CCCCC2)cc1C1CCCCC1`, the outcome was “inactive”.
With `OCC(F)(F)C(F)(F)C(F)(F)C(F)(F)C(F)(F)C(F)(F)CO` the outcome was “inactive”.
In the case of `OCCCc1cccnc1`, the outcome is reported as “inactive”.
For `CC(C)(C)c1cc(CCC(=O)NCCCCCCNC(=O)CCc2cc(C(C)(C)C)c(O)c(C(C)(C)C)c2)cc(C(C)(C)C)c1O`, the outcome was “inactive”.
For `Cc1ccc([N+](=O)[O-])c(C)c1`, the outcome was “inactive”.
For `CCCCCCCCCCCCCC[P+](CCCC)(CCCC)CCCC`, the outcome was “inactive”.
In the case of `COCCOCCC[Si](C)(O[Si](C)(C)C)O[Si](C)(C)C`, the AC50 is reported as 60.1 µM (active).
For `CC(=O)c1ccccc1N`, the outcome was “inactive”.
In the case of `FC(F)(F)C(F)(F)C(F)(F)CC1CO1` (stereo not given), the outcome is reported as “inactive”.
In the case of `O=C=NCc1cccc(CN=C=O)c1`, the outcome is reported as “inactive”.
For `OCCCCl`, the outcome was “inactive”.
In the case of `OCCCCC(F)(F)C(F)(F)C(F)(F)C(F)(F)F`, the outcome is reported as “inactive”.
In the case of `NC(=O)C(F)(F)C(F)(F)C(F)(F)C(F)F`, the outcome is reported as “inactive”.
In the case of `CCn1c2ccccc2c2ccccc21`, the outcome is reported as “inactive”.
For `CCC/C=C/CO`, the outcome was “inactive”.
In the case of `Nc1cc([N+](=O)[O-])cc(Cl)c1O`, the outcome is reported as “inactive”.
With `C=C(C)CCCC` the outcome was “inactive”.
For `C=CCOC(=O)CC(C)C`, the outcome was “inactive”.
In the case of `O=C(O)C(F)(F)C(F)(F)C(F)(F)C(F)(F)C(F)(F)C(F)(F)C(F)F`, the outcome is reported as “inactive”.
In the case of `OCC(F)(F)C(F)(F)C(F)(F)CO`, the outcome is reported as “inactive”.
With `CC1=CCC(=O)O1` the outcome was “inactive”.
For `CCc1ccc(C)nc1`, the outcome was “inactive”.
In the case of `O=C1OC(=O)c2ccc3c4c(ccc1c24)C(=O)OC3=O`, the outcome is reported as “inactive”.
In the case of `CCCC(=O)OCC(COC(=O)CCC)OC(=O)CCC`, the outcome is reported as “inactive”.
